According to the supplement of paper PMC3334620:
Whole data set: some 33,000 sequences, median “E-score (-0.5 to 0.5)” near -0.054, cut for the highest 2% near 0.35. Shown is part of a subset that was picked to be rich in the highest values.

Molecular target: T1, Stb5 (UniProt P38699)
T1 sequence: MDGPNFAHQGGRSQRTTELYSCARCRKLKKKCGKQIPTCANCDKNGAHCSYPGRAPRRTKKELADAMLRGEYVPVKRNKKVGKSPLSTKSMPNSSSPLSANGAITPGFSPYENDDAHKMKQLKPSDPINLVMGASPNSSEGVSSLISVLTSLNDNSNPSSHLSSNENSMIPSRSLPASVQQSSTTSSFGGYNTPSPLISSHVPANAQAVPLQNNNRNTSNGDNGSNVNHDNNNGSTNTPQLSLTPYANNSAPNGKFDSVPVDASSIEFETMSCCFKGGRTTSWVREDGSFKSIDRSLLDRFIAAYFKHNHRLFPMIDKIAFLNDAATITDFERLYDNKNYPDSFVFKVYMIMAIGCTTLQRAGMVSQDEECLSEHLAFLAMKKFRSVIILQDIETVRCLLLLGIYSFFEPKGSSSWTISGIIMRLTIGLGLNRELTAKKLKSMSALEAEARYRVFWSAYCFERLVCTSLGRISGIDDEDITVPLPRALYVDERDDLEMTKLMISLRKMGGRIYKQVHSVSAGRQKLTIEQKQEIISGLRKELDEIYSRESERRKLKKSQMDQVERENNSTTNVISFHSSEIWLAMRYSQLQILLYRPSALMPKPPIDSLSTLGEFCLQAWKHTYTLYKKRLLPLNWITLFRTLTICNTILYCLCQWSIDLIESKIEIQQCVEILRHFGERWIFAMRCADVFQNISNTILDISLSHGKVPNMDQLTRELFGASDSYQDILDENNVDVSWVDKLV
Experiment: PBM E-score (8-mer binding enrichment) (E-score (-0.5 to 0.5)); higher = stronger / more preferred TF binding
Conditions: protein concentration: 200 nM; construct: GST-full length
Summary of the method: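 Bound GST-tagged yeast transcription factors, applied at about 100-200 nM to double-stranded universal all-10-mer Agilent arrays, were detected with fluorescent anti-GST. Scans were normalised with masliner. A modified Wilcoxon-Mann-Whitney statistic, the E-score, was assigned to each ungapped eight-base word pooled with its reverse complement by the Universal PBM Analysis Suite.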

Sequence	PBM E-score
CGCCCCCG	0.209
GTAGTAAC	0.12
CGGCTTAA	0.351
ACCACTGA	-0.202
AAAGCCCG	0.457
AATTGATG	0.0383
AAAAGGGT	-0.27
GGCACCGA	0.351
AAGCCCGG	0.411
GCCGGAAA	0.187
AGGTGTTG	-0.0336
GGGACCGA	0.257
GGCGGTAC	0.361
ACCCGCCG	0.318
ACACCGTG	0.416
AGGCGATA	-0.0449
ACTGCGAC	0.202
GCTTTAAC	-0.0801
AACTAGCA	-0.134
CATCGCCG	0.264
CCCAGTAG	-0.128

Sequence	PBM E-score
CATCATAG	-0.0501
AGCGCCGA	0.342
CATGTCCG	0.273
ACCCTTTG	0.0498
CGGCGGTA	0.451
CGTACCGA	0.205
ATCGGTGA	0.366
AGATCAAG	-0.211
AAACCGGT	0.304
CCTATGCA	-0.158
ACCCACGT	-0.257
AGAGATAT	-0.194
AGGTTCAC	-0.164
GGTTGTAA	0.0915
AAACGCCA	-0.046
ACCCCGTA	0.301
GTCCGCCA	0.4
AGACCGGC	0.313
AACGGACA	0.298
ACGCCGGG	0.306
AATATCCG	0.39

Sequence	PBM E-score
ACCGCACG	0.153
CAGTCCGG	0.189
ACCACCAG	-0.148
CCGCTACG	0.355
GCTAAGTA	-0.0566
AGGCGCTA	0.0525
CGAGGCTA	-0.0771
ATACCGAG	0.224
CGCAGACA	-0.0673
AAGATCGG	0.352
AGGTCCGC	0.425
GTTCCCGA	0.235
AATCTGCA	-0.273
GCATGAGC	-0.0601
CGTCGGAC	0.38
AATCTGTG	-0.207
AACCGCGC	0.273
AACGGCGC	0.222
CCACACGC	-0.0412
AAAGCTCG	-0.16
GCGACAGC	0.105

Sequence	PBM E-score
GTACTCAA	-0.185
AGAAAGAG	-0.102
AACCGATC	0.106
AGGACTGA	-0.184
AATGCCGC	0.448
GCTCCGCA	0.173
CGCGGTAG	0.249
AAAACCCT	-0.074
GGGTGTAA	0.251
AACAGTTG	-0.0985
ATAGTACC	0.359
CGGTTTTA	0.41
ATAGTCAC	-0.0899
CGACACCA	0.0464
TGGTGACA	0.0421
TCGAATCA	-0.163
CCACCGAG	0.0738
CGTGATAA	0.0332
CTGACTTC	0.00183
